# Source: PubChem BioAssay (EPA / NIEHS)
# Values joined by “and” are separate entries in the source; they are usually repeats but may differ in a detail not shown here. Equal entries are not always repeated. Records with an inconclusive call do not appear. More than one record can exist for a structure, and the calls need not agree. Active and inactive are the calls of the source. How the source made its calls, unless noted: active means hit-call score of the fitted dose curve at least 0.9, where 1 is the maximum; inactive means score below 0.9.
# What was measured:
# [1] = read-out: Interleukin-8 (IL8), CXCL8 (gene 3576); test: BSK_3C_IL8: BioMAP Diversity Plus: 3C Assay for Interleukin-8 (IL8) Biomarker Activity (AID 2283020); conditions: primary human endothelial cells (HUVEC); actives raise or lower the signal
# Procedure, shortened: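 Endothelial primary cells of human umbilical vein origin are dosed with chemical; after 24 h the IL-8 biomarker is measured by ELISA, and concentration–response is fitted in both directions versus DMSO.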
# [2] = read-out: Monokine induced gamma interferon (MIG), CXCL9 (gene 4283); test: BSK_3C_MIG: BioMAP Diversity Plus: 3C Assay for Monokine induced gamma interferon (MIG) Biomarker Activity (AID 2283021); conditions: primary human endothelial cells (HUVEC); actives raise or lower the signal
# Procedure, shortened: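 Endothelial primary cells (human umbilical vein) are dosed with test chemical in the 3C system. MIG levels are measured by ELISA at 24 h and fitted in both directions relative to DMSO.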
# [3] = molecular target: human Vitamin D Receptor (VDR), VDR (gene 7421) (UniProt P11473); test: ATG_VDR_TRANS: Attagene TRANS-FACTORIAL HepG2 Assay for human Vitamin D Receptor (VDR) (AID 2283022; active means hit-call score of the fitted dose curve at least 0.9, where 1 is the maximum)
# human Vitamin D Receptor (VDR), VDR (gene 7421), sequence (P11473 whole entry, looked up, the tested form may be a part): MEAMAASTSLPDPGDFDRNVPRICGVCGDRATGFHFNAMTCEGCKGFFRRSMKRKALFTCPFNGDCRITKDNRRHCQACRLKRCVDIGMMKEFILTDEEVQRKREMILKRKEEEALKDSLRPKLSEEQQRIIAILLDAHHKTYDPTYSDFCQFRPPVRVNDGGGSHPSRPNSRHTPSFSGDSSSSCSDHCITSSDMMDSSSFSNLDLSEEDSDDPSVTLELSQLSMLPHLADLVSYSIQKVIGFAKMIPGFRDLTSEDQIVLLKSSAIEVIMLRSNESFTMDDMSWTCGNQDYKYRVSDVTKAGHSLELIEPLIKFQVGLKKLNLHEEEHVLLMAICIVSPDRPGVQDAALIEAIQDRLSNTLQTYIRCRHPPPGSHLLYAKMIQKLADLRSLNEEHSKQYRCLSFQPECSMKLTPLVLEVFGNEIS
# Procedure, shortened: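 Transactivation by an exogenous VDR-Gal4 chimera in transiently transfected HepG2 cells was measured as reporter transcript level 24 hours after chemical treatment. RT-PCR products were analysed by capillary electrophoresis and fitted in the positive direction relative to DMSO.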
# [4] = BSK_3C_SRB: Viability Assessment in the BioMAP Diversity Plus: 3C Assay (AID 2283023); conditions: primary human endothelial cells (HUVEC);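 further: fitted both ways against DMSO so a hit may be signal rise or drop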
# Procedure, shortened: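 Cytotoxicity readout in parallel HUVEC 3C cultures: after 24 h compound exposure, cells fixed with 10% TCA, stained with 0.1% SRB and read at 560 nm. Gain or loss relative to DMSO fitted.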
# [5] = read-out: Matrix Metallopeptidase 1 (MMP1), MMP1 (gene 4312); test: BSK_BE3C_MMP1: BioMAP Diversity Plus: BE3C Assay for Matrix Metallopeptidase 1 (MMP1) Biomarker Activity (AID 2283024); conditions: primary human bronchial epithelial cells; actives raise or lower the signal
# Procedure, shortened: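 MMP1 signal, measured by ELISA after a 24 h chemical exposure of human primary bronchial epithelial cells, is analysed with bidirectional fitting using DMSO as negative control.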
# [6] = read-out: Pselectin, SELP (gene 6403); test: BSK_4H_Pselectin: BioMAP Diversity Plus: 4H Assay for Pselectin Biomarker Activity (AID 2283026); conditions: primary human endothelial cells (HUVEC); actives raise or lower the signal
# Procedure, shortened: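 Endothelial primary cells (human umbilical vein) are dosed, incubated 24 h, and assayed for surface P-selectin by ELISA; responses in either direction are fitted relative to the DMSO negative control.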
# [7] = BSK_4H_SRB: Viability Assessment in the BioMAP Diversity Plus: 4H Assay (AID 2283027); conditions: primary human endothelial cells (HUVEC);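 further: cells exposed to compound for 24 h before staining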;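 on AC50: curves fitted both ways versus DMSO so AC50 may be loss or gain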
# Procedure, shortened: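 Cytotoxicity readout: sulforhodamine B (0.1%) staining of total protein after 10% TCA fixation, measured at 560 nm in human umbilical vein endothelium at 24 h. DMSO set the baseline; fitting was bidirectional.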
# [8] = BSK_BE3C_SRB: Viability Assessment in the BioMAP Diversity Plus: BE3C Assay (AID 2283028); conditions: primary human bronchial epithelial cells;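 on AC50: fitted both ways so AC50 may mark signal gain or loss versus DMSO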
# Procedure, shortened: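 Cytotoxicity read-out: SRB (0.1%) staining of TCA-fixed (10%) human lung bronchial epithelial cells, absorbance 560 nm, 24 h post-dosing. Curves fitted both directions relative to DMSO.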
# [9] = read-out: Thrombomodulin, THBD (gene 7056); test: BSK_3C_Thrombomodulin: BioMAP Diversity Plus: 3C Assay for Thrombomodulin Biomarker Activity (AID 2283029); conditions: primary human endothelial cells (HUVEC); actives raise or lower the signal
# Procedure, shortened: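 Endothelial cells from umbilical vein are dosed with test chemical and incubated 24 h. Thrombomodulin is then quantified by ELISA, with DMSO serving as negative control and activity baseline.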
# [10] = read-out: Urokinase-type plasminogen activator receptor (uPAR), PLAUR (gene 5329); test: BSK_4H_uPAR: BioMAP Diversity Plus: 4H Assay for Urokinase-type plasminogen activator receptor (uPAR) Biomarker Activity (AID 2283030); conditions: primary human endothelial cells (HUVEC); actives raise or lower the signal
# Procedure, shortened: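 uPAR level read by ELISA on HUVEC cultures (BioMAP 4H) 24 h post-dosing, analyzed for gain or loss relative to DMSO. Parallel SRB staining assessed overt cytotoxicity.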
# [11] = read-out: Vascular endothelial growth factor receptor 2 (Homo sapiens) (UniProt P35968); test: BSK_4H_VEGFRII: BioMAP Diversity Plus: 4H Assay for Vascular endothelial growth factor receptor 2 (VEGFR2) Biomarker Activity (AID 2283031); conditions: primary human endothelial cells (HUVEC); actives raise or lower the signal
# Procedure, shortened: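 Measured by ELISA after 24 h of compound treatment: VEGFR2 on primary human umbilical vein endothelial cells, fitted in both directions relative to DMSO. Parallel cultures received SRB staining (560 nm) for overt cytotoxicity.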
# [12] = read-out: Human Leukocyte Antigen - DR isotype (HLADR), HLA-DRA (gene 3122); test: BSK_BE3C_HLADR: BioMAP Diversity Plus: BE3C Assay for Human Leukocyte Antigen - DR isotype (HLADR) Biomarker Activity (AID 2283032); conditions: primary human bronchial epithelial cells; actives raise or lower the signal
# Procedure, shortened: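 Chemicals are dosed onto BE3C bronchial epithelial cultures of human origin and left 24 h. HLA-DR is then measured by ELISA, and the endpoint is fitted in both directions using DMSO as the activity baseline.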
# [13] = read-out: Vascular cell adhesion molecule 1 (VCAM1), VCAM1 (gene 7412); test: BSK_4H_VCAM1: BioMAP Diversity Plus: 4H Assay for Vascular cell adhesion molecule 1 (VCAM1) Biomarker Activity (AID 2283033); conditions: primary human endothelial cells (HUVEC); actives raise or lower the signal;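 on outcome: cell-surface VCAM-1 protein measured by ELISA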
# Procedure, shortened: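 Chemicals are added to primary human umbilical vein endothelial cells. After 24 h, VCAM-1 levels are measured by ELISA. Values come from bidirectional fitting referenced to DMSO.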
# [14] = read-out: Interferon-gamma inducible Protein 10 (IP10), CXCL10 (gene 3627); test: BSK_BE3C_IP10: BioMAP Diversity Plus: BE3C Assay for Interferon-gamma inducible Protein 10 (IP10) Biomarker Activity (AID 2283034); conditions: primary human bronchial epithelial cells; actives raise or lower the signal
# Procedure, shortened: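 IP-10 quantified by ELISA serves as the endpoint. Cells: primary human bronchial epithelium, read 24 h after compound addition. Activity is derived by bidirectional fitting with DMSO as negative control.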
# [15] = read-out: Monokine induced gamma interferon (MIG), CXCL9 (gene 4283); test: BSK_BE3C_MIG: BioMAP Diversity Plus: BE3C Assay for Monokine induced gamma interferon (MIG) Biomarker Activity (AID 2283035); conditions: primary human bronchial epithelial cells; actives raise or lower the signal;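 on outcome: MIG protein measured by ELISA in BE3C cultures after 24 h of dosing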
# Procedure, shortened: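 hu bronchial epithelial 1° cells, 24 h cpd; MIG by ELISA; bidirectional fit, DMSO = baseline.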
# [16] = read-out: Transforming growth factor beta 1 (TGFb1), TGFB1 (gene 7040); test: BSK_BE3C_TGFb1: BioMAP Diversity Plus: BE3C Assay for Transforming growth factor beta 1 (TGFb1) Biomarker Activity (AID 2283036;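 further: TGF-b1 protein level measured by ELISA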); conditions: primary human bronchial epithelial cells; actives raise or lower the signal
# Procedure, shortened: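 Bronchial epithelial primary cells are treated with test chemical, then TGF-b1 is quantified by ELISA after 24 hours. Values derive from bidirectional fitting against DMSO, with cytotoxicity checked by SRB staining in parallel cultures.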
# [17] = read-out: Plasminogen activator inhibitor-1 (PAI1), SERPINE1 (gene 5054); test: BSK_BE3C_PAI1: BioMAP Diversity Plus: BE3C Assay for Plasminogen activator inhibitor-1 (PAI1) Biomarker Activity (AID 2283037); conditions: primary human bronchial epithelial cells; actives raise or lower the signal
# Procedure, shortened: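 Values derive from bidirectional fitting against DMSO baseline of PAI-1 levels, measured by ELISA in human bronchial epithelial cells 24 h after compound addition.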
# [18] = read-out: urokinase plasminogen activator (uPA), PLAU (gene 5328); test: BSK_BE3C_uPA: BioMAP Diversity Plus: BE3C Assay for urokinase plasminogen activator (uPA) Biomarker Activity (AID 2283038); conditions: primary human bronchial epithelial cells; actives raise or lower the signal;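 on outcome: uPA protein level quantified by ELISA in cell cultures; uPA read one day after compound addition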
# Procedure, shortened: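 ELISA for uPA on human primary bronchial epithelial cultures 24 h post-treatment, gain or loss against DMSO. Parallel SRB staining (0.1% after 10% TCA fixation, 560 nm) assessed overt cytotoxicity.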
# [19] = read-out: Interleukin-6 (IL6), IL6 (gene 3569); test: BSK_CASM3C_IL6: BioMAP Diversity Plus: CASM3C Assay for Interleukin-6 (IL6) Biomarker Activity for (AID 2283040); conditions: primary human coronary artery smooth muscle cells; actives raise or lower the signal
# [20] = read-out: Urokinase-type plasminogen activator receptor (uPAR), PLAUR (gene 5329); test: BSK_BE3C_uPAR: BioMAP Diversity Plus: BE3C Assay for Urokinase-type plasminogen activator receptor (uPAR) Biomarker Activity (AID 2283039); conditions: primary human bronchial epithelial cells; actives raise or lower the signal;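 further: uPAR protein level measured by ELISA on the cells; cells exposed to compound for one day before measurement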
# Procedure, shortened: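 Steps: dose human primary bronchial epithelial cells, incubate 24 h, measure uPAR by ELISA, then fit gain- or loss-of-signal response bidirectionally relative to DMSO.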
smiles,measurement,setting,value
CCN(CC)c1ccc(C=O)c(O)c1,outcome,[1],inactive
same,outcome,[2],inactive
same,outcome,[3],inactive
same,outcome,[4],inactive
same,outcome,[5],inactive
same,outcome,[6],inactive
same,outcome,[7],inactive
same,outcome,[8],inactive
same,outcome,[9],inactive
same,outcome,[10],inactive
same,outcome,[11],inactive
same,outcome,[12],inactive
same,outcome,[13],inactive
same,outcome,[14],inactive
same,outcome,[15],inactive
same,outcome,[16],inactive
same,outcome,[17],inactive
same,outcome,[18],inactive
same,outcome,[19],inactive
C=CC(=O)OCCC(F)(F)C(F)(F)C(F)(F)C(F)(F)F,outcome,[1],inactive
same,outcome,[2],inactive
same,outcome,[3],inactive
same,outcome,[4],inactive
same,outcome,[5],inactive
same,outcome,[6],inactive
same,outcome,[7],inactive
same,outcome,[8],inactive
same,AC50,[9],6.34 µM (active) and 21.1 µM (active)
same,outcome,[10],inactive
same,outcome,[11],inactive
same,outcome,[12],inactive
same,AC50,[13],21.1 µM (active)
same,outcome,[13],inactive
same,outcome,[14],inactive
same,outcome,[15],inactive
same,outcome,[18],inactive
same,outcome,[19],inactive
CCN(CCO)S(=O)(=O)C(F)(F)C(F)(F)C(F)(F)C(F)(F)C(F)(F)C(F)(F)C(F)(F)C(F)(F)F,AC50,[1],13.7 µM (active)
same,outcome,[1],inactive
same,outcome,[2],inactive
same,outcome,[3],inactive
same,AC50,[4],27.6 µM (active) and 17.8 µM (active)
same,AC50,[5],4.15 µM (active)
same,outcome,[5],inactive
same,AC50,[6],19.1 µM (active)
same,outcome,[6],inactive
same,AC50,[7],45.8 µM (active) and 40.1 µM (active)
same,AC50,[8],44.5 µM (active) and 37.2 µM (active)
same,AC50,[9],12.6 µM (active) and 21.8 µM (active)
same,outcome,[10],inactive
same,outcome,[11],inactive
same,AC50,[12],43.7 µM (active) and 27.7 µM (active)
same,AC50,[13],50.6 µM (active)
same,outcome,[13],inactive
same,AC50,[14],35 µM (active) and 14.4 µM (active)
same,AC50,[15],50.6 µM (active) and 43.2 µM (active)
same,AC50,[17],30 µM (active) and 15.4 µM (active)
same,AC50,[18],47.8 µM (active)
same,outcome,[18],inactive
same,outcome,[19],inactive
FC(F)(F)C(F)(F)C(F)(F)C(F)(F)C(F)(F)C(F)(F)C(F)(F)CCI,outcome,[1],inactive
same,outcome,[2],inactive
same,outcome,[3],inactive
same,outcome,[4],inactive
same,outcome,[5],inactive
same,outcome,[6],inactive
same,outcome,[7],inactive
same,outcome,[8],inactive
same,outcome,[9],inactive
same,outcome,[10],inactive
same,outcome,[11],inactive
same,outcome,[12],inactive
same,outcome,[13],inactive
same,outcome,[14],inactive
same,outcome,[15],inactive
same,outcome,[18],inactive
same,outcome,[19],inactive
O=C=Nc1cccc2c(N=C=O)cccc12,outcome,[1],inactive
same,outcome,[2],inactive
same,outcome,[4],inactive
same,outcome,[5],inactive
same,outcome,[6],inactive
same,outcome,[7],inactive
same,outcome,[8],inactive
same,outcome,[9],inactive
same,outcome,[10],inactive
same,outcome,[11],inactive
same,outcome,[12],inactive
same,outcome,[13],inactive
same,outcome,[14],inactive
same,outcome,[15],inactive
same,outcome,[16],inactive
same,outcome,[18],inactive
same,outcome,[19],inactive
O=S(=O)(OCC(F)(F)F)C(F)(F)C(F)(F)C(F)(F)C(F)(F)F,outcome,[1],inactive
same,outcome,[2],inactive
same,outcome,[3],inactive
same,outcome,[4],inactive
same,outcome,[5],inactive
same,outcome,[6],inactive
same,outcome,[7],inactive
same,outcome,[8],inactive
same,outcome,[9],inactive
same,outcome,[10],inactive
same,outcome,[11],inactive
same,outcome,[12],inactive
same,outcome,[13],inactive
same,outcome,[14],inactive
same,outcome,[15],inactive
same,outcome,[18],inactive
same,outcome,[20],inactive
same,outcome,[19],inactive
